Most compounds without a hit are left out; they make up all but 4.1% or so of the library.
TROY signal inh – inhibitors of TROY-dependent NF-kB signaling; 0.98% of 360,000 active; Q293 LMP1-TROYcd NF-kB luciferase reporter, 4 h; inhibition, % at 10 µM;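 active means compounds whose plate-normalised and pattern-corrected inhibition of the luciferase reporter signal at the single screening dose is 50% or more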
Shn3 inh set2 – inhibitors of Schnurri-3 3'UTR reporter in osteoblasts. Clone20 osteoblast Shn3 3'UTR firefly luciferase, 24 h. inhibition, % at 12.5 µM. 0.52% of 360,000 active. AID 588674;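 active means mean inhibition of at least 75% with every replicate also reaching 75%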;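 further: 0% = median of neutral control wells and 100% = pilot-screen positive control compound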
MITF TRPM1 inh – inhibitors of MITF-driven TRPM1 promoter in melanoma cells; SK-MEL-5 TRPM1 promoter luciferase, 24 h; AID 488899; inhibition, % at 12.5 µM; 0.83% of 330,000 active;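 active means mean inhibition across replicates of 60% or more, whatever share of single replicates reaches that level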
EBV LMP1 NFkB – Epstein-Barr LMP1 NF-kappaB reporter inhibition; LMP1-induced NF-kappaB luciferase reporter cells, luminescence; inhibition, % at 12.5 µM; 0.69% of 350,000 active; AID 504558; in the data active means inhibition above about 41%;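 further: 0% = neutral control wells and 100% = reference inhibitor control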
Peg3 prom inh – inhibitors of Peg3 promoter; HeLa PEG-Prom luciferase reporter, luminescence, overnight; inhibition, % at 20 µM; 1.7% of 360,000 active;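 active means inhibition of at least 50% at 20 µM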
TWEAK Fn14 block – blocks TWEAK-Fn14 interaction in a reporter cell assay; inhibition, % at 10 µM; TWEAK-stimulated Fn14 reporter cells, luciferase luminescence, 8 h; 2% of 360,000 active; in the data active means inhibition above about 50%
* = called active by the depositor; nt = no result shown.

SMILES	TROY signal inh	Shn3 inh set2	MITF TRPM1 inh	EBV LMP1 NFkB	Peg3 prom inh	TWEAK Fn14 block
Cc1ccc(Sc2ncnc(N)c2[N+](=O)[O-])cc1	14	-24	0	9	-1	43
Nc1ccc2c(c1)C(=O)c1ccc(N)cc1-2	-41	-74	-35	-29	-190	-22
CC(=O)c1ccc(N2CCN(C(=O)Cn3cnc(S(=O)(=O)N4CCCCC4)c3)CC2)cc1	-29	-11	-6	-6	-5	-6
CCOc1ccc(/C=C2\CCC(C3CCCC3)C2=O)cc1OC (configuration not stated)	-49	16	-40	-15	-71	-20
Cc1ccc2oc(-c3ccco3)nc2c1	-30	-82	-51	-24	-134	13
O=C(OCC(=O)N1CCC(Cc2ccccc2)CC1)c1ccc[nH]c1=O	-7	-3	-2	3	18	-5
CCOC(=O)C1CCCN(c2ccc(NC(=O)c3snc4c(=O)[nH]c(C)nc34)cc2)C1 (configuration not stated)	51*	15	29	-54	28	-28
O=C(NC(=S)Nc1cccc2[nH]ncc12)c1ccccc1	-8	-53	-62	8	-215	45
COC(=O)c1cc(NC(=O)CN(c2ccccc2OC)S(=O)(=O)c2ccccc2)ccc1Cl	14	22	11	-2	5	53*
NC(c1ccccc1)c1csc(NC(=O)Nc2ccc(OC(F)(F)F)cc2)n1 (configuration not stated)	9	13	nt	nt	105*	8
NC(Cc1ccc(C(F)(F)F)cc1)c1csc(Nc2ncccn2)n1 (configuration not stated)	6	25	nt	nt	8	-11
CN(/N=C\c1ccc(O)c(O)c1)c1nc(-c2ccccc2)cc(-c2ccccc2)n1	-22	92*	12	-18	10	-7
O=C(Nc1ccc(Br)cc1)c1cccc(S(=O)(=O)Nc2cnc3ccccc3c2)c1	43	35	10	12	6	51*
O=C(CN(Cc1ccccc1)C(=O)CCC(=O)Nc1ccccn1)NCc1ccco1	-9	-1	-10	7	18	-2
CC(=O)N1/C(=C/c2ccc(N(C)C)cc2)C(=O)c2ccccc21	66*	-16	33	28	33	86*
Cc1ccc(-n2cc(C(=O)c3cc(Cl)ccc3O)cc(C#N)c2=O)cc1	20	-2	7	3	37	1
CCc1ccc(CN(C)C(=O)CCc2nc3ccccc3n(-c3ccc(OC)cc3)c2=O)cc1	54*	27	18	17	57*	52*
Cc1cccc(N2CCN(CCCNC(=O)C3CCCN(c4ncnc5c4nc4n5CCCCC4)C3)CC2C)c1 (configuration not stated)	31	55	37	3	60*	20
C#CCOCCOCCOCCNc1nc(N2CCN(C(=O)CCCCCCCCCCNC(=O)[C@H]([C@@H](C)CC)n3cc(CCCCCN)nn3)CC2)nc(N2CCN(C(=O)CCCCCCCCCCNC(=O)[C@H](CO)n3cc(CCCCCN)nn3)CC2)n1	21	30	82*	6	99*	-21
CCCCCCCCCCCCCCCC[N+](C)(C)CC	33	93*	39	2	102*	41
c1csc(CNc2nc(Oc3ccncc3)c3sccc3n2)c1	-7	-17	nt	nt	2	27
CC1(C(=O)NS(=O)(=O)c2ccc(Cl)cc2)CCN1C(=O)Cc1cccs1 (configuration not stated)	1	-2	nt	nt	4	0
COC(=O)c1ccc2nc(NC(=O)C(C)(C)C)sc2c1	81*	34	-1	5	8	96*
N=C(N)c1ccc(N=Nc2c(O)ccc3c2[nH]c2ccccc23)cc1	-2	14	27	11	98*	-3
COc1cccc(C(=O)Nc2ccc(NC(=O)C3CCCCC3)nc2)c1	-5	2	-7	-8	-18	17
COc1ccc(C(=O)N2[C@@H](C(C)C)COc3cc(Br)ccc3S2(=O)=O)cc1	31	1	-6	14	55*	39
CCCCn1c(=NC(C)=O)c(C#N)cc2c(=O)n3cccc(C)c3nc21	-11	29	-2	-3	20	-13
O=C(CCc1nnc(Cc2ccc3c(c2)OCO3)o1)NC(c1ccccn1)C(F)(F)F (configuration not stated)	-2	-1	-3	-3	6	-10
